Reference: PubChem BioAssay AID743313 (Broad Institute, 2014)
Values without a mark were called inactive. Calls of active or inactive are those of the source.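 Rule for the calls: active = cell killing with a fitted half-maximal concentration no more than twice the top valid dose used; inconclusive = flat curve with a moderate signal drop, or poor fit; inactive = the rest.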

Assay: loss of HepG2 viability via ATP – cell-based, plate reader, dry powder, set 7, cytotoxicity control, dose response (AID 743313)
Settings: ATP luminescence (CellTiter-Glo), 72 h; series mostly up to 26 µM; activity change, negative = cytotoxicity: at the top concentration

Q: With `Cc1cccc(OCCn2c(=S)[nH]c3ccccc32)c1` as the compound, how does the “activity change, negative = cytotoxicity” value read?
A: -3.15%

Q: Which “activity change, negative = cytotoxicity” value does the source give for `Cc1ccc(C(C)C)c(OCCn2c(=S)[nH]c3cccc(Cl)c32)c1` here?
A: -14.8%

Q: Which outcome does the source give for `Cc1ccc(C(C)C)c(OCCn2c(=S)[nH]c3ccccc32)c1` here?
A: inactive

Q: Which “activity change, negative = cytotoxicity” value does the source give for `Cc1ccc(OCCn2cnc3ccccc32)cc1` here?
A: -8.55%

Q: With `Cc1cccc(OCCn2c(=S)[nH]c3ccccc32)c1C` as the compound, how does the “activity change, negative = cytotoxicity” value read?
A: -6.93%

Q: With `Fc1ccc(OCCn2c(=S)[nH]c3ccccc32)cc1` as the compound, how does the “activity change, negative = cytotoxicity” value read?
A: -11.5%

Q: For `Cc1ccccc1OCCn1c(=S)[nH]c2ccccc21`, which “activity change, negative = cytotoxicity” value is on record?
A: -15.7%

Q: With `Cc1ccc(C(C)C)c(OCCn2c(=S)[nH]c3cccc(C)c32)c1` as the compound, how does the “activity change, negative = cytotoxicity” value read?
A: -14.8%

Q: With `CC(C)(C)c1ccc(OCCn2c(=S)[nH]c3ccccc32)cc1` as the compound, how does the “activity change, negative = cytotoxicity” value read?
A: -18.1%

Q: For `Cc1ccc(C(C)C)c(OCCn2c(=S)[nH]c3ccc(Cl)cc32)c1`, which “activity change, negative = cytotoxicity” value is on record?
A: -7.22%

Q: For `Cc1ccc(OCCn2c(C)nc3ccccc32)cc1`, which “activity change, negative = cytotoxicity” value is on record?
A: -16.1%

Q: Which “activity change, negative = cytotoxicity” value does the source give for `Cc1ccc(C(C)C)c(OCCn2c(=S)[nH]c3c(Cl)cccc32)c1` here?
A: -12.2%

Q: For `CCOc1ccc(OCCn2c(=S)[nH]c3ccccc32)cc1`, which “activity change, negative = cytotoxicity” value is on record?
A: -11.2%

Q: Which “activity change, negative = cytotoxicity” value does the source give for `Fc1ccccc1OCCn1c(=S)[nH]c2ccccc21` here?
A: -9.67%

Q: For `CC(C)c1ccc(OCCn2c(=S)[nH]c3ccccc32)cc1`, which “activity change, negative = cytotoxicity” value is on record?
A: -24%

Q: Which “activity change, negative = cytotoxicity” value does the source give for `Cc1ccc(C(C)C)c(OCCn2c(CO)nc3ccccc32)c1` here?
A: -9.48%

Q: With `Cc1cccc2[nH]c(=S)n(CCOc3ccccc3)c12` as the compound, how does the “activity change, negative = cytotoxicity” value read?
A: -4.27%

Q: With `Cc1ccc(C(C)C)c(OCCn2c(=S)[nH]c3c(C)cccc32)c1` as the compound, how does the “activity change, negative = cytotoxicity” value read?
A: -17.4%

Q: Which outcome does the source give for `Cc1ccc2c(c1)[nH]c(=S)n2CCOc1ccccc1` here?
A: inactive

Q: Which “activity change, negative = cytotoxicity” value does the source give for `c1ccc(OCCn2cnc3ccccc32)cc1` here?
A: -12.9%

Q: For `S=c1[nH]c2ccccc2n1CCOc1ccc(Cl)cc1`, which “activity change, negative = cytotoxicity” value is on record?
A: -18.1%
